Data from PubChem BioAssay (EPA / NIEHS).
Calls of active or inactive are those of the source. How the source made its calls: active means hit-call score of the fitted dose curve at least 0.9, where 1 is the maximum; inactive means score below 0.9.

Columns and labels:
[1] = ATG_CRE_CIS: Attagene CIS-FACTORIAL HepG2 Assay for human cAMP Responsive Element (CRE) binding protein 3 (AID 2282926); settings: HepG2 CRE cis-reporter, Attagene multiplexed mRNA; actives raise or lower the signal
Outline: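 Multiplexed transcription-unit reporters transfected into HepG2; 24 h dosing; RT-PCR/capillary electrophoresis fluorescence read-out; bidirectional fit vs DMSO.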

[2] = biological target: CCAAT/enhancer-binding protein beta (Homo sapiens) (UniProt P17676); experiment: ATG_C_EBP_CIS: Attagene CIS-FACTORIAL HepG2 Assay for human CCAAT/Enhancer Binding Protein (C/EBP) beta (AID 2282927); settings: HepG2 Attagene cis-factorial transcription factor reporter; actives raise or lower the signal
Outline: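 Following a 24 h incubation with test chemical, transfected HepG2 cells yielded RNA whose reporter transcripts were quantified by RT-PCR and fluorescent capillary electrophoresis, with DMSO serving as baseline for bidirectional fitting.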

[3] = ATG_CMV_CIS: Attagene CIS-FACTORIAL HepG2 Assay for human CMV (Internal Marker) (AID 2282928); settings: HepG2 CMV promoter reporter, transcription factor profiling; actives raise or lower the signal;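 further: endpoint acts as a background internal control marker rather than a target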
Outline: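 Cell system: HepG2, transiently transfected multiple reporter units under cis promoters. Exposure: 24 h. Detection: RT-PCR, FAM labeling, HpaI digestion, capillary electrophoresis. Analysis: bidirectional, DMSO baseline.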

[4] = ATG_DR4_LXR_CIS: Attagene CIS-FACTORIAL HepG2 Assay for human Liver X Receptor (LXR), DR4 submotif (AID 2282929); settings: HepG2 Attagene DR4 cis-reporter, mRNA transcription; actives raise or lower the signal
Outline: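 Fluorescence intensity of labelled reporter cDNA fragments, separated by capillary electrophoresis, gives the signal. HepG2 cells bearing cis-regulated reporter constructs were treated 24 h; activity fitted bidirectionally relative to DMSO negative control.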

[5] = biological target: Aryl hydrocarbon receptor (Homo sapiens) (UniProt P35869); experiment: ATG_Ahr_CIS: Attagene CIS-FACTORIAL HepG2 Assay for human Aryl Hydrocarbon Receptor (Ahr) (AID 2282930); settings: HepG2 AhR cis-factorial reporter transcription; actives raise or lower the signal
Outline: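 Values derive from bidirectional fitting against DMSO negative control. Underlying signal: cis-element reporter mRNA in transiently transfected HepG2, harvested 24 h post-dose and measured by RT-PCR plus capillary electrophoresis.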

[6] = ATG_AP_1_CIS: Attagene CIS-FACTORIAL HepG2 Assay for human Activator Protein 1 (AP-1) (AID 2282931); settings: HepG2 Attagene cis-factorial AP-1 reporter mRNA; actives raise or lower the signal
Outline: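 Multiplexed HepG2 reporter assay, 24 h dosing. mRNA induction detected by RT-PCR plus capillary electrophoresis. Activity fitted in both directions against DMSO.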

[7] = ATG_AP_2_CIS: Attagene CIS-FACTORIAL HepG2 Assay for human Activator Protein 2 (AP-2) (AID 2282932); settings: HepG2 AP-2 cis-reporter, Attagene transcription factor profiling; actives raise or lower the signal
Outline: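 HepG2 cells were transiently transfected with multiple cis-promoter reporter transcription units and dosed for 24 h. Reporter mRNA was measured by RT-PCR with capillary electrophoresis fluorescence; bidirectional fits relative to DMSO baseline.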

[8] = ATG_BRE_CIS: Attagene CIS-FACTORIAL HepG2 Assay for human Bone Morphogenetic Protein (BMP) Response Element (BRE) (AID 2282933); settings: HepG2 BMP response element reporter, Attagene transcription factor profiling; actives raise or lower the signal
Outline: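 Fluorescence-labelled reporter cDNA fragments, separated by capillary electrophoresis, gave the signal for this component of a 52-readout multiplex. HepG2 cells were transfected, exposed to chemicals for 24 h, and compared with DMSO using bidirectional fitting.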

[9] = biological target: Retinoic acid receptor alpha (Homo sapiens) (UniProt P10276); experiment: ATG_DR5_RAR_CIS: Attagene CIS-FACTORIAL HepG2 Assay for human Retinoic Acid Receptor Alpha (RARE), DR5 submotif (AID 2282934); settings: HepG2 Attagene cis-factorial RARE DR5 reporter, mRNA; actives raise or lower the signal;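 on AC50: reporter responds to endogenous RAR alpha beta and gamma in HepG2 not RARA alone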
Outline: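 Endpoint fitted in both directions relative to DMSO as negative control. It reflects DR5 cis-element reporter mRNA induction in transiently transfected HepG2 cells, measured 24 h after dosing through RT-PCR and fluorescent capillary electrophoresis.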

[10] = biological target: Transcription factor E2F1 (Homo sapiens) (UniProt Q01094); experiment: ATG_E2F_CIS: Attagene CIS-FACTORIAL HepG2 Assay for human E2F Transcription Factor 1 (AID 2282935); settings: HepG2 Attagene cis-reporter, E2F reporter RNA transcripts; actives raise or lower the signal
Outline: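 HepG2 cells transiently transfected with multiplexed cis-element reporter units, dosed for 24 h. Reporter mRNA measured by RT-PCR, 6-FAM primer-extension labeling, HpaI digestion and capillary electrophoresis; bidirectional fit versus DMSO baseline.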

Measured: AC50

Chain of Aryl hydrocarbon receptor (Homo sapiens) (P35869 whole entry, looked up): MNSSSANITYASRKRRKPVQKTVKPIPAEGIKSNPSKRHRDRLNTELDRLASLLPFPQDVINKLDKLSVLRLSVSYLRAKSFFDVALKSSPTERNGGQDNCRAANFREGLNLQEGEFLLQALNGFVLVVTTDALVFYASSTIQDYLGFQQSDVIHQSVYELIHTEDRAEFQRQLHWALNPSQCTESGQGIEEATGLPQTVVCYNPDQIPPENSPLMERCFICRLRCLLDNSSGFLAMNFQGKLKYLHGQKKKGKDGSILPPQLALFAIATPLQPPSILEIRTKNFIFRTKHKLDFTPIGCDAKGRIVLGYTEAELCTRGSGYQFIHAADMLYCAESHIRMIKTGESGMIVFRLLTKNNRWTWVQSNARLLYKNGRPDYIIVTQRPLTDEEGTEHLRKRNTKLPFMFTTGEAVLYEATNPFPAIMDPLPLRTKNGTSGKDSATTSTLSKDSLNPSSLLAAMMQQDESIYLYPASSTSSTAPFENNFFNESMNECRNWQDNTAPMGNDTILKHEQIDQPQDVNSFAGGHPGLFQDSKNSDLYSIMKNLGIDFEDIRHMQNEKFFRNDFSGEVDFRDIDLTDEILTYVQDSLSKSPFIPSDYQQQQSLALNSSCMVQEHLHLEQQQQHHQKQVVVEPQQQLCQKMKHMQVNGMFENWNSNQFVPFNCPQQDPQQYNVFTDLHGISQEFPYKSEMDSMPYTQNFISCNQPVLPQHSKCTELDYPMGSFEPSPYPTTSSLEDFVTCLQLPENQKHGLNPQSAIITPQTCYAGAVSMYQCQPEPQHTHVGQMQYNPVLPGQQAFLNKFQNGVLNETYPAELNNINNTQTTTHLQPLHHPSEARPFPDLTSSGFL
Chain of CCAAT/enhancer-binding protein beta (Homo sapiens) (P17676 whole entry, looked up): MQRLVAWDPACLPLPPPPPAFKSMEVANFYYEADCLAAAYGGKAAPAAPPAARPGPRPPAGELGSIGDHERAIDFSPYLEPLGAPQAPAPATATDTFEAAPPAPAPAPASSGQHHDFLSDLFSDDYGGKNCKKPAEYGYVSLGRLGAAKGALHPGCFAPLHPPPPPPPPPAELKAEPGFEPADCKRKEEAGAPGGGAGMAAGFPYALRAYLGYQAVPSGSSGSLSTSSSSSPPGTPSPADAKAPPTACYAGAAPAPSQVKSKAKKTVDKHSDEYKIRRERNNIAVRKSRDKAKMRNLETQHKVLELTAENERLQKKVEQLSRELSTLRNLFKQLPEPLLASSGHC
Chain of Transcription factor E2F1 (Homo sapiens) (Q01094 whole entry, looked up): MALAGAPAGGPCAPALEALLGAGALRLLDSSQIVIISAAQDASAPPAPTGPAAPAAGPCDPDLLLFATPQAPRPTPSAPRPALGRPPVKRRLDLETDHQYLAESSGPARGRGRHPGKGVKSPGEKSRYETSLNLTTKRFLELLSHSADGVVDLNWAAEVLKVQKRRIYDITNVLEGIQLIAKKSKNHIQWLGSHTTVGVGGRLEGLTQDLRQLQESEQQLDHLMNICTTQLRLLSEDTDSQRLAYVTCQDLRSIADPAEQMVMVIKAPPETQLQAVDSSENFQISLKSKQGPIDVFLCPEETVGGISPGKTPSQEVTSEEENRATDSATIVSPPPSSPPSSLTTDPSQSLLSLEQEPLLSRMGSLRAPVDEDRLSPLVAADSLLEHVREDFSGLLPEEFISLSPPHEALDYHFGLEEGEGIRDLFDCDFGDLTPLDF
Chain of Retinoic acid receptor alpha (Homo sapiens) (P10276 whole entry, looked up): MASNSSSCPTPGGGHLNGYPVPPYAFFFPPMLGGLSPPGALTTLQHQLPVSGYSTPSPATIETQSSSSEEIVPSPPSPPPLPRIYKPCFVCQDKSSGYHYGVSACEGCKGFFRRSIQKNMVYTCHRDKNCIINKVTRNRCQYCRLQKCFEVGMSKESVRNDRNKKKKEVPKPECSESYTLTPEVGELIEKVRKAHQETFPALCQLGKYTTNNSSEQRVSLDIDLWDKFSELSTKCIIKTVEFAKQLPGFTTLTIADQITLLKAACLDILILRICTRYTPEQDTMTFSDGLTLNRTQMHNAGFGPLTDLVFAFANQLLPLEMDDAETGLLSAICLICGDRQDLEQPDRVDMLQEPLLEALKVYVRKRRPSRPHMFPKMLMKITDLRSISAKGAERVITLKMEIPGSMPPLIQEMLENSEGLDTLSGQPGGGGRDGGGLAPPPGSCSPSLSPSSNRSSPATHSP

Cc1cc(C)c(C)cc1C
inactive: all assays above

COc1ccc([C@@H]2CC(=O)c3c(O)cc(O[C@@H]4O[C@H](CO[C@@H]5O[C@@H](C)[C@H](O)[C@@H](O)[C@H]5O)[C@@H](O)[C@H](O)[C@H]4O)cc3O2)cc1OC
not listed: [10]
inactive: all other assays above

COCCCOCCCOC
inactive: all assays above

Cc1c(C)c([N+](=O)[O-])c(C(C)(C)C)c([N+](=O)[O-])c1C
active: [9] 5.92 µM
inactive: all other assays above

O=C1Nc2ccccc2C1(c1ccc(O)cc1)c1ccc(O)cc1
active: [1] 23.9 µM | [3] 136 µM | [4] 36.7 µM | [5] 166 µM | [6] 162 µM | [7] 44.8 µM
inactive: [2] | [8] | [9] | [10]

Nc1nc2ccccc2[nH]1
active: [5] 28.6 µM
inactive: all other assays above

CCCCC(CC)COCC1CO1 (stereo unspecified)
inactive: all assays above

CC(=O)OC(C)C
inactive: all assays above

Nc1ccc(Oc2ccc(N)c(N)c2)cc1
active: [3] 85.5 µM
not listed: [10]
inactive: all other assays above

O=Cc1ccc(CO)o1
not listed: [10]
inactive: all other assays above

CCCCCCCCCCCCCOP(=O)(O)O
inactive: all assays above

C=C(C)[C@@H]1CCC2=CCC[C@@H](C)[C@]2(C)C1
active: [3] 67 µM | [6] 100 µM
inactive: all other assays above

CC(C)COC(=O)C=Cc1ccccc1
active: [6] 139 µM
not listed: [10]
inactive: all other assays above

CCCCCCCCO[C@@H]1O[C@H](CO)[C@@H](O)[C@H](O)[C@H]1O
inactive: all assays above

O=C(O)CC(C(=O)O)C(CC(=O)O)C(=O)O (stereo unspecified)
inactive: all assays above

CC1=NN(c2cc(S(=O)(=O)O)ccc2Cl)C(=O)C1N=Nc1ccccc1 (stereo unspecified)
active: [5] 0.541 µM
inactive: all other assays above

C[Si](C)O[Si](C)(C)O[Si](C)(C)O[Si](C)C
inactive: all assays above

C[Si](C)(C)O[Si](O)(O)O
inactive: all assays above

CC1(C)O[C@@H]2C[C@H]3[C@@H]4C[C@H](F)C5=CC(=O)CC[C@]5(C)[C@H]4[C@@H](O)C[C@]3(C)[C@]2(C(=O)CO)O1
inactive: all assays above

C=CC(=O)NC(C)(C)CS(=O)(=O)O
active: [8] 15.8 µM
inactive: all other assays above

C[Si](C)(CCCN)O[Si](C)(C)CCCN
inactive: all assays above

O=Nc1ccc(O)cc1
inactive: all assays above

CCOc1ccc(N)c([N+](=O)[O-])c1
inactive: all assays above

CC(C)=CCC[C@H](C)CCO
inactive: all assays above

S=C(NC1CCCCC1)NC1CCCCC1
inactive: all assays above
